Laboratory results taken from paper PMC7862700, “An all-to-all approach to the identification of sequence-specific readers for epigenetic DNA modifications on cytosine”.

Legend:
Assay in all cases: DAPPL (digital affinity profiling via proximity ligation, sequencing); 10 mM Tris-HCl pH 7.5, 50 mM NaCl, 1 mM DTT, 4% glycerol, room temperature, 30 min; GST-TFs on glutathione beads, 16-mer random dsDNA library, 0.1% formaldehyde crosslink after washing; high values mean tight binding
Conditions in all cases: protein: recombinant; tags: N-terminal GST; dsDNA, one strand shown
[1] = target: T1, FLI1 (Homo sapiens, UniProt Q01543 1-452)
T1 sequence: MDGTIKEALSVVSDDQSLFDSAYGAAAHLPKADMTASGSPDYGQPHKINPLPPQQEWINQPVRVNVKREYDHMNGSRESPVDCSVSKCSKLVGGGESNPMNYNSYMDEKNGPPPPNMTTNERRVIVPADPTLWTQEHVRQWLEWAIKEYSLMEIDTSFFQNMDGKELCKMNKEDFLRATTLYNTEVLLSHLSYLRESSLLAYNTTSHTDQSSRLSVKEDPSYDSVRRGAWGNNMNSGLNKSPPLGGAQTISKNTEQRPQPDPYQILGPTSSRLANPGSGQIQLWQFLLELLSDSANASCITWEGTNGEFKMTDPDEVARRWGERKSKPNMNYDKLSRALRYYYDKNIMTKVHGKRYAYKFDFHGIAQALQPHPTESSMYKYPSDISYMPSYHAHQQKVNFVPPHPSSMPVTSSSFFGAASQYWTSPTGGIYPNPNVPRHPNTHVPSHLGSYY
Method in brief: (§1)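 Each value of binding signal is a hexamer's read frequency for a factor divided by the same hexamer's frequency in the tag-only sample. Barcoded, bead-captured GST fusions of human transcription factors made in yeast were pooled with that sample and incubated with 200 nmole of a random double-stranded 16-mer DNA library in Tris/NaCl/DTT/glycerol buffer at room temperature for 30 min. Washing, 0.1% formaldehyde crosslinking, proximity ligation, PCR and Illumina NextSeq500 sequencing followed.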

[2] = target: T2, ELK1 (Homo sapiens, UniProt P19419 1-428)
T2 sequence: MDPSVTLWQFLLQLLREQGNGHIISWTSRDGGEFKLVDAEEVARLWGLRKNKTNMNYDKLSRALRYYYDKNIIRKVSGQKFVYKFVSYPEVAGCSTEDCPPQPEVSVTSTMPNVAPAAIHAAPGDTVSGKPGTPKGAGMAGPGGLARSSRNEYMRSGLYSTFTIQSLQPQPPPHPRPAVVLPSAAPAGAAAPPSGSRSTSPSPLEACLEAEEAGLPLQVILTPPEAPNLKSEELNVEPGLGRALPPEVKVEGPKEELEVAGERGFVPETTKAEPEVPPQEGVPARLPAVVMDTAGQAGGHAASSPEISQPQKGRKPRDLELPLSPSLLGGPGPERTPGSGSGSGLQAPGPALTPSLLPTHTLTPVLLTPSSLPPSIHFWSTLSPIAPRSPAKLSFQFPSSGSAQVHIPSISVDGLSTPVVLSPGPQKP
Method in brief: as §1

[3] = target: T3, GABPA (Homo sapiens, UniProt Q06546 1-454)
T3 sequence: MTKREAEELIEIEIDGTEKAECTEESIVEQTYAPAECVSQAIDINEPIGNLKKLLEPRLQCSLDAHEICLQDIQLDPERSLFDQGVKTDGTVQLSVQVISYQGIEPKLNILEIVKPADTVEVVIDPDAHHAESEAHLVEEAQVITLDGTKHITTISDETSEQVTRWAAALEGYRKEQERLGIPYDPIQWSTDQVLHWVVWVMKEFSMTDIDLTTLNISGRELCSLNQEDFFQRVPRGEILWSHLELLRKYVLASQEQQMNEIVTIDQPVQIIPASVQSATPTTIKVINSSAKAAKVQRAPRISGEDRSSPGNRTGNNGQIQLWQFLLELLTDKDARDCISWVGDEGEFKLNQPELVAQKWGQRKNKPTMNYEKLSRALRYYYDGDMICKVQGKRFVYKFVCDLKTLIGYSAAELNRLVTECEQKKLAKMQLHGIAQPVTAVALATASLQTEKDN
Method in brief: as §1

[4] = target: T4, ERG (Homo sapiens, UniProt P11308 1-479)
T4 sequence: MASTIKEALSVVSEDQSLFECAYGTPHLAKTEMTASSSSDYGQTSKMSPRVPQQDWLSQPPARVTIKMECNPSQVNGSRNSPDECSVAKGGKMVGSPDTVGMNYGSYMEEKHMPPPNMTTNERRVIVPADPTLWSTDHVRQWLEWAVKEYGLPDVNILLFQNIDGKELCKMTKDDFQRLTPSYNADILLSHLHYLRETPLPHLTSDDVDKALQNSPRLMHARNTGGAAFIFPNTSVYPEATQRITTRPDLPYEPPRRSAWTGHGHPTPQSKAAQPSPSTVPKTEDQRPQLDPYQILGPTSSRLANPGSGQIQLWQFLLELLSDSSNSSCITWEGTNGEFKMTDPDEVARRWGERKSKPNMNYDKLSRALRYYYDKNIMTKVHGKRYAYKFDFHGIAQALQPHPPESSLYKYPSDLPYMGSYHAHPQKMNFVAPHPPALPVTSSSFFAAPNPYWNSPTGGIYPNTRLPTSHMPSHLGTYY
Method in brief: as §1

[5] = target: ELF1 (Homo sapiens, UniProt P32519 1-619)
Method in brief: as §1

[6] = target: T5, EHF (Homo sapiens, UniProt Q9NZC4 1-300)
T5 sequence: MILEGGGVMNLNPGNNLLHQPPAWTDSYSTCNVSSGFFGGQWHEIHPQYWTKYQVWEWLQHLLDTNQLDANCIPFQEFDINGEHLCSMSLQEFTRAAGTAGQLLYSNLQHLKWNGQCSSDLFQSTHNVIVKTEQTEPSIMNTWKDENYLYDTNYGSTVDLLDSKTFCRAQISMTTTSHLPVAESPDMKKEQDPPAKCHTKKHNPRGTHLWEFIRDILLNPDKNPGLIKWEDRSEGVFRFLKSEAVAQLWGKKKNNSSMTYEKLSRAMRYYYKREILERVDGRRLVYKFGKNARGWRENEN
Method in brief: as §1

[7] = target: SPI1 (Homo sapiens, UniProt P17947 1-270)
Method in brief: as §1

[8] = target: SPIB (Homo sapiens, UniProt Q01892 1-262)
Method in brief: as §1

[9] = target: T6, ELK3 (Homo sapiens, UniProt P41970 1-407)
T6 sequence: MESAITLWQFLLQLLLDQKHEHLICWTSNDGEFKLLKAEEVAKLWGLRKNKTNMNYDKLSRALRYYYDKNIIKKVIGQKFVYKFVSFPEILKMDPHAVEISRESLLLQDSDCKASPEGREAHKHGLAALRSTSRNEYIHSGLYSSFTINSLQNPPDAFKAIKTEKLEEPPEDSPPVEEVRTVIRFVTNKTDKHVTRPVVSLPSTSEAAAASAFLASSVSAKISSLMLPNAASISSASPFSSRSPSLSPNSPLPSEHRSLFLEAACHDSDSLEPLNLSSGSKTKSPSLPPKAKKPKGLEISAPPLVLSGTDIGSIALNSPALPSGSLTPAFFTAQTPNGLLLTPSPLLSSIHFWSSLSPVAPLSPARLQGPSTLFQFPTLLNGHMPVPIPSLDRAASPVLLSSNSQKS
Method in brief: as §1

Sequence of ELF1 (P32519 whole entry): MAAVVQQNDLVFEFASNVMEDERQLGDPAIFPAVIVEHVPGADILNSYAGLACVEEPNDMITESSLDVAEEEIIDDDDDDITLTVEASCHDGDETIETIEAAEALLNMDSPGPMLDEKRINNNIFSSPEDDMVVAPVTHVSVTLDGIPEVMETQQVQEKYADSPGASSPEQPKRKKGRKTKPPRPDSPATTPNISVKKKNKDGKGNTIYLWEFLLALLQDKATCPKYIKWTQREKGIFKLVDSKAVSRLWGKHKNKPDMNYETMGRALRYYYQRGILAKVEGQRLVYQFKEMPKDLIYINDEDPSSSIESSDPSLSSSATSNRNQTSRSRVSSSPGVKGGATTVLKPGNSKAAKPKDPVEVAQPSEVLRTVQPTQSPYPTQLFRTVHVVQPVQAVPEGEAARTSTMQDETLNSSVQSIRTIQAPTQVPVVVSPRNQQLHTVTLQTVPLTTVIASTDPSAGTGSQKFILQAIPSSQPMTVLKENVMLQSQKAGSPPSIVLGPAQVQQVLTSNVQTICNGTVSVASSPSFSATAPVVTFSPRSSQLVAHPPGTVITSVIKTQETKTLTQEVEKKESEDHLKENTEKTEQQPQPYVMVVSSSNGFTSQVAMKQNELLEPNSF
Sequence of SPIB (Q01892 whole entry): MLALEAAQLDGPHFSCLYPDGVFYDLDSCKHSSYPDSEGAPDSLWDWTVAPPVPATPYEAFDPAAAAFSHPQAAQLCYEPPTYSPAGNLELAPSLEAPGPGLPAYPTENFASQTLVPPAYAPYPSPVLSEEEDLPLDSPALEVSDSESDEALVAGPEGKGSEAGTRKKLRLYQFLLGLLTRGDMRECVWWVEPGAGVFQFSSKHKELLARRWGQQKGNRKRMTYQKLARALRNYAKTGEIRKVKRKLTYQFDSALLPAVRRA

| Sequence | binding signal [1] | binding signal [2] | binding signal [3] | binding signal [4] | binding signal [5] | binding signal [6] | binding signal [7] | binding signal [8] | binding signal [9] |
| --- | --- | --- | --- | --- | --- | --- | --- | --- | --- |
| GTTCAT | 1.19 fold enrichment (6-mer frequency, TF over GST control) | 1.25 fold enrichment (6-mer frequency, TF over GST control) | 1.19 fold enrichment (6-mer frequency, TF over GST control) | 1.1 fold enrichment (6-mer frequency, TF over GST control) | 1.13 fold enrichment (6-mer frequency, TF over GST control) | 1.17 fold enrichment (6-mer frequency, TF over GST control) | 1.18 fold enrichment (6-mer frequency, TF over GST control) | 1.14 fold enrichment (6-mer frequency, TF over GST control) | 1.15 fold enrichment (6-mer frequency, TF over GST control) |
| TGCATA | 1.08 fold enrichment (6-mer frequency, TF over GST control) | 1.11 fold enrichment (6-mer frequency, TF over GST control) | 1.13 fold enrichment (6-mer frequency, TF over GST control) | 1.11 fold enrichment (6-mer frequency, TF over GST control) | 1.06 fold enrichment (6-mer frequency, TF over GST control) | 1.16 fold enrichment (6-mer frequency, TF over GST control) | 1.15 fold enrichment (6-mer frequency, TF over GST control) | 1.11 fold enrichment (6-mer frequency, TF over GST control) | 1.15 fold enrichment (6-mer frequency, TF over GST control) |
| TAAGCC | 1.15 fold enrichment (6-mer frequency, TF over GST control) | 1.12 fold enrichment (6-mer frequency, TF over GST control) | 1.19 fold enrichment (6-mer frequency, TF over GST control) | 1.13 fold enrichment (6-mer frequency, TF over GST control) | 1.16 fold enrichment (6-mer frequency, TF over GST control) | 1.08 fold enrichment (6-mer frequency, TF over GST control) | 1.08 fold enrichment (6-mer frequency, TF over GST control) | 1.19 fold enrichment (6-mer frequency, TF over GST control) | 1.06 fold enrichment (6-mer frequency, TF over GST control) |
| ATGGAA | 1.17 fold enrichment (6-mer frequency, TF over GST control) | 1.11 fold enrichment (6-mer frequency, TF over GST control) | 1.18 fold enrichment (6-mer frequency, TF over GST control) | 1.26 fold enrichment (6-mer frequency, TF over GST control) | 1.16 fold enrichment (6-mer frequency, TF over GST control) | 1.2 fold enrichment (6-mer frequency, TF over GST control) | 1.18 fold enrichment (6-mer frequency, TF over GST control) | 1.19 fold enrichment (6-mer frequency, TF over GST control) | 1.11 fold enrichment (6-mer frequency, TF over GST control) |
| TGTACA | 1.22 fold enrichment (6-mer frequency, TF over GST control) | 1.26 fold enrichment (6-mer frequency, TF over GST control) | 1.1 fold enrichment (6-mer frequency, TF over GST control) | 1.24 fold enrichment (6-mer frequency, TF over GST control) | 1.23 fold enrichment (6-mer frequency, TF over GST control) | 1.26 fold enrichment (6-mer frequency, TF over GST control) | 1.28 fold enrichment (6-mer frequency, TF over GST control) | 1.35 fold enrichment (6-mer frequency, TF over GST control) | 1.11 fold enrichment (6-mer frequency, TF over GST control) |
| TTGGCC | 1.22 fold enrichment (6-mer frequency, TF over GST control) | 1.24 fold enrichment (6-mer frequency, TF over GST control) | 1.23 fold enrichment (6-mer frequency, TF over GST control) | 1 fold enrichment (6-mer frequency, TF over GST control) | 1.1 fold enrichment (6-mer frequency, TF over GST control) | 1.17 fold enrichment (6-mer frequency, TF over GST control) | 1.08 fold enrichment (6-mer frequency, TF over GST control) | 1.16 fold enrichment (6-mer frequency, TF over GST control) | 1.12 fold enrichment (6-mer frequency, TF over GST control) |
| GCCCCT | 1.22 fold enrichment (6-mer frequency, TF over GST control) | 1.2 fold enrichment (6-mer frequency, TF over GST control) | 1.24 fold enrichment (6-mer frequency, TF over GST control) | 1.23 fold enrichment (6-mer frequency, TF over GST control) | 1.37 fold enrichment (6-mer frequency, TF over GST control) | 1.43 fold enrichment (6-mer frequency, TF over GST control) | 1.29 fold enrichment (6-mer frequency, TF over GST control) | 1.21 fold enrichment (6-mer frequency, TF over GST control) | 1.36 fold enrichment (6-mer frequency, TF over GST control) |
| TAATCC | 1.29 fold enrichment (6-mer frequency, TF over GST control) | 1.26 fold enrichment (6-mer frequency, TF over GST control) | 1.25 fold enrichment (6-mer frequency, TF over GST control) | 1.34 fold enrichment (6-mer frequency, TF over GST control) | 1.15 fold enrichment (6-mer frequency, TF over GST control) | 1.25 fold enrichment (6-mer frequency, TF over GST control) | 1.29 fold enrichment (6-mer frequency, TF over GST control) | 1.28 fold enrichment (6-mer frequency, TF over GST control) | 1.35 fold enrichment (6-mer frequency, TF over GST control) |
